# The supplement of paper PMC4723716
# ± gives the uncertainty stated by the source. Whole data set: some 9,900 compounds, median “viability index relative to DMSO control” near 1, cut for the lowest 2% near 0.85. Only a selection was taken, and the lowest values are over-represented in it overall.
# System: Plasmodium falciparum NF54 stage V gametocytes
# Test: viability index relative to DMSO control (fraction); higher = less gametocyte killing
# Conditions: 2.5 µM, library set: Broad Institute DOS, incubation time: 72 h
# Procedure: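 Broad DOS informer set and blood-stage-active DOS compounds screened in duplicate at 2.5 µM against P. falciparum NF54 stage V gametocytes with the serum-free one-step SaLSSA (1536-well): 72 h at 37 °C under low oxygen, then saponin lysis and MitoTracker Red CMXRos staining, with high-content imaging. Viability index = viable-object count divided by the plate mean of DMSO wells (0 = killed, about 1 = inactive).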
row,Compound,viability index
1,O=C(Cc1ccncc1)N1CCCCN2[C@@H](CO)[C@H](c3ccc(C#Cc4ccccc4F)cc3)[C@@H]2C1,0.84 ± 0.22
2,O=C(Cc1ccncc1)N1CCCCN2[C@@H](CO)[C@@H](c3ccc(C#Cc4ccccc4F)cc3)[C@@H]2C1,0.964 ± 0.047
3,O=C(Cc1ccncc1)N1CCCCN2[C@H](CO)[C@@H](c3ccc(C#Cc4ccccc4F)cc3)[C@@H]2C1,0.9619 ± 0.0014
4,COc1cccc(-c2ccc([C@H]3[C@@H](CO)N4CCCCN(C(=O)Cc5ccncc5)C[C@H]34)cc2)c1,1.06 ± 0.046
5,O=C1CNC[C@H]2[C@@H](c3ccc(Br)cc3)[C@H](CO)N12,0.837 ± 0.14
6,O=C(O)C[C@@H]1CC[C@H]2NC[C@@H](O)COC[C@@H]2O1,1.13 ± 0.034
7,O=C1CNC[C@@H]2[C@H](c3ccc(Br)cc3)[C@H](CO)N12,0.992 ± 0.074
8,C[C@@H]1CN([C@@H](C)CO)C(=O)CCCn2cc(nn2)CO[C@@H]1CN(C)C(=O)Oc1ccc2ccccc2c1,1.05 ± 0.019
9,O=C1CNC[C@H]2[C@H](c3ccc(Br)cc3)[C@H](CO)N12,1.05 ± 0.023
10,C/C=C/c1ccc([C@@H]2[C@@H]3CN(C(=O)C4CCOCC4)C[C@H]2N3)cc1,1.06 ± 0.011
